CD11b adhes inh – inhibitors of human CD11b/CD18 binding to fibrinogen; inhibition, % at 10 µM; hit rate 0.54% among 93,000; K562 CD11b/CD18 adhesion to fibrinogen, ATPlite luminescence; Mn2+ added to activate the integrin; P05107+P11215;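 active = primary inhibition of 50% or more at 10 µM, then 40% or more on retest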
Target sequence (P05107 whole entry, looked up, other chains not shown): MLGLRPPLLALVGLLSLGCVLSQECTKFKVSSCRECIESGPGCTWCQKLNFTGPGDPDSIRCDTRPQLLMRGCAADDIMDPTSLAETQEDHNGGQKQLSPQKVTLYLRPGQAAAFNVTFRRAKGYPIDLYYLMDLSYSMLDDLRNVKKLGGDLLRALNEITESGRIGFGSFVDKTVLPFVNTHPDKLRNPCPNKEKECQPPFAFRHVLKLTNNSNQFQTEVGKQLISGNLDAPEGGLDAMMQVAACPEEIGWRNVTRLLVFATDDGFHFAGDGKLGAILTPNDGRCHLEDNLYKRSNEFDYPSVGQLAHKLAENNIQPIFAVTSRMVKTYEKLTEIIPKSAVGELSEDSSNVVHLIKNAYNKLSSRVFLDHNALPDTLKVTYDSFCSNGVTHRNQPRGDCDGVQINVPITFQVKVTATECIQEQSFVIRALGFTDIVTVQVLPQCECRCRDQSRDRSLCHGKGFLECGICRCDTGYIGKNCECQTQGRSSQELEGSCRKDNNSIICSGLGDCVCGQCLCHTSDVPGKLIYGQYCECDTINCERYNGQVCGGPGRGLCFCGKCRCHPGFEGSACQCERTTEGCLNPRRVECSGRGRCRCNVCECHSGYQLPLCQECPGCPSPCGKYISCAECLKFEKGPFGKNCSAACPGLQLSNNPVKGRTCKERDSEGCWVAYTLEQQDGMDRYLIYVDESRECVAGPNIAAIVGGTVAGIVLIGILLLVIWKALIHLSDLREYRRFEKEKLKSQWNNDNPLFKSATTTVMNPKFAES
Mac1 fbg enh – increases human CD11b/CD18 adhesion to fibrinogen; P05107+P11215; hit rate 0.07% among 93,000; K562 CD11b/CD18 adhesion to fibrinogen, ATPlite luminescence; activation, % at 10 µM;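 active = 10 µM primary screen giving 50% or more activity, confirmed by 40% or more on retest at that dose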
FAK blocker – FAK (human) kinase inhibition; hit rate 0.84% among 97,000; AID 727; inhibition, %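 (tested at 7 µM)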; biochemical FAK kinase activity assay; Q05397; in the data active = inhibition above about 19%
hDAT+cocaine – changed human dopamine transporter uptake under cocaine IC80. Q01959. LLC-PK1 hDAT cells, [14C]-dopamine uptake with cocaine IC80; actives deviate in either direction. B-score at 10 µM. hit rate 1.3% among 110,000;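 active = Z score or B-score, a plate-position-corrected score, falls beyond the plate's 99.7% confidence bounds, in either direction; inactive = both scores lie inside the 99.7% bounds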
D1 allo mod – D1 dopamine receptor (human) allosteric modulation; P21728; HEK293 D1, CRE-luciferase, dopamine EC30 potentiation; actives deviate in either direction; B-score at 10 µM; hit rate 5.9% among 58,000; AID 641;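 active = luminescence count or its row- and column-corrected plate score outside the 99.7% band of the plate's sample wells, on either side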
Pyk2 oligo antag – antagonists of human Pyk2 oligomerization; Q293 cells, Pyk2 FERM NanoBiT luminescence; active compounds read low; z-score (the deposit names both 25 µM and 10 µM); hit rate 0.83% among 99,000; AID 1347419;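 active = Z-score of -3 or lower, scaled per plate to the spread of control and sample wells; inactive = z-score above -3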;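 note: negative z-score means lost luminescence so less FERM oligomerization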
D1 mod confirm – confirmation of human D1 dopamine receptor allosteric modulators; hit rate 88% among 2,200; HEK293 D1 CRE-luciferase, dopamine EC30 potentiation; active compounds read high; shares compounds with D1 allo mod; luminescence at 10 µM;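 active = luminescence in either of two replicates above the same-plate mean plus 3 SD of the low-dose dopamine control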
D1 no dopamine – secondary test of D1 modulators: activity without dopamine | shares compounds with D1 allo mod | HEK293 D1 CRE-luciferase, luminescence, no dopamine; active compounds read high | luminescence at 10 µM | hit rate 0.8% among 1,900; in the data active = luminescence above about 3900
Isoprot counter – isoproterenol response counter-screen activity for D1 modulators | hit rate 63% among 2,200 | shares compounds with D1 allo mod | calls only at 10 µM | HEK293 D1 CRE-luciferase, isoproterenol EC30 counter-screen;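 active = luminescence in either replicate above plate mean of wells with a partly effective reference agonist dose plus 3 SD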;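 note: isoproterenol raises cAMP through native beta-adrenoceptor Gs so signal bypasses D1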
Each line names hits and unclear results; the compound was inactive in the other large screens (follow-up assays come after a bar, where shown). This is one part of a sample in which hits are shown more often than they occur.

COc1ccc(CCNS(=O)(=O)c2ccc3c(c2)OCCO3)cc1OC	D1 allo mod 5.17 | D1 mod confirm 11256 | D1 no dopamine inactive | Isoprot counter inactive
C=CCn1c2ccccc2c2nnc(SCN3C(=O)c4ccccc4C3=O)nc21	D1 allo mod 9.91 (no result: CD11b adhes inh, Mac1 fbg enh) | D1 mod confirm 16236 | D1 no dopamine inactive | Isoprot counter active
Cc1cccc(-c2cc3nc4c(c(N5CCCC(O)C5)n3n2)CCC4)c1 (configuration not stated)	hDAT+cocaine 3.4, D1 allo mod 8.44 | D1 mod confirm 18448 | D1 no dopamine inactive | Isoprot counter active
NC1=NC(c2ccc(Br)cc2)n2c(nc3ccccc32)N1 (configuration not stated)	D1 allo mod 10.2 | D1 mod confirm 11596 | D1 no dopamine inactive | Isoprot counter inactive
CC(C)c1ccccc1N=C1SCCN1C1CCS(=O)(=O)C1 (configuration not stated)	none
N#Cc1nc(-c2ccco2)oc1N1CCCC1	D1 allo mod 3.97 | D1 mod confirm 11548 | Isoprot counter active
COc1cccc(C2c3c(oc4ccc(F)cc4c3=O)C(=O)N2CCCN2CCOCC2)c1 (configuration not stated)	D1 allo mod 3.76 (no result: FAK blocker, hDAT+cocaine, Pyk2 oligo antag) | D1 mod confirm inactive | D1 no dopamine inactive | Isoprot counter inactive
Oc1ccc(-c2nc(-c3ccc(O)c(O)c3)cs2)cc1	D1 allo mod 6.66 (no result: FAK blocker) | D1 mod confirm 7572 | D1 no dopamine inactive | Isoprot counter active
COc1cccc(Cn2nnc(C(=O)NCc3ccccc3Cl)c2N)c1	D1 allo mod 6.78 (no result: Pyk2 oligo antag) | D1 mod confirm 16056 | D1 no dopamine inactive | Isoprot counter active
COc1cccc(-c2nn3c(-c4cc(C)[nH]n4)nnc3s2)c1	D1 allo mod 3.43 | D1 mod confirm 6292 | D1 no dopamine inactive | Isoprot counter inactive
COc1ccc(NC(=O)CSc2nnc(Cc3cccn3C)n2-c2ccc(OC)cc2)cc1	none (no result: FAK blocker, Pyk2 oligo antag)
Cn1c(NCc2ccco2)nc2c1c(=O)n(Cc1ccc(Cl)cc1Cl)c(=O)n2C	none
Cc1cccc(Nc2ncc3c(n2)CC(c2ccco2)CC3=O)c1 (configuration not stated)	none (no result: CD11b adhes inh, Mac1 fbg enh)
Cc1cc(C)n(C(C[N+](=O)[O-])c2ccc(Cl)cc2)n1 (configuration not stated)	none (no result: D1 allo mod)
CC(Sc1nc(-c2ccccc2)nc2c1COC(C)(C)C2)C(=O)N1CCOCC1 (configuration not stated)	none (no result: D1 allo mod)
CCOC(=O)c1cc2c(=O)n3ccccc3nc2n(CC(C)C)c1=NC(=O)c1ccco1	D1 allo mod 8.3 | D1 mod confirm 18960 | D1 no dopamine inactive | Isoprot counter active
CC(C)n1c(SCC(=O)N2CCCC2)nc2c1c(=O)n(C)c(=O)n2C	D1 allo mod 6.4 (no result: FAK blocker) | D1 mod confirm 13032 | D1 no dopamine inactive | Isoprot counter inactive
Cc1ccc(C)c(S(=O)(=O)N2CCN(CC(=O)N3CCc4ccccc4C3)CC2)c1	none (no result: D1 allo mod)
COCC(=O)Nc1nnc(Cc2ccc(OC)c(OC)c2)s1	D1 allo mod 9.8 | D1 mod confirm 19508 | D1 no dopamine inactive | Isoprot counter active
CCCOc1ccccc1NC(=O)c1ccc(N)cc1	D1 allo mod 3 | D1 mod confirm 7556 | D1 no dopamine inactive | Isoprot counter inactive
Cc1nc(N2CCCCC2)c2sc(=S)n(C)c2n1	D1 allo mod 8.2 (no result: Pyk2 oligo antag) | D1 mod confirm 12412 | D1 no dopamine 27240 | Isoprot counter active
CCOC(=O)C1CCCN(C(=O)c2cc(Nc3ccc(OC)c(OC)c3)nc3ccccc23)C1 (configuration not stated)	D1 allo mod 4 | D1 mod confirm 12712 | D1 no dopamine inactive | Isoprot counter active
CONC(=O)C1CCN(C(=O)OCc2ccccc2)CC1	none (no result: D1 allo mod)
O=C(c1ccccc1Cl)N1CCCC(c2nc3c(nnn3Cc3ccccc3)c(=O)[nH]2)C1 (configuration not stated)	none
COCCCNC(=O)c1ccc(N(C)S(=O)(=O)c2ccc(OC)cc2)cc1	none
COc1ccc(-c2nnc(-c3cccnc3)o2)cc1OC	D1 allo mod 4.11 | D1 mod confirm 8388 | Isoprot counter active
CCOC(=O)C1CCCN(C(=O)c2cc(Nc3ccc(OC)cc3OC)nc3ccccc23)C1 (configuration not stated)	none (no result: D1 allo mod)
CCOc1ccccc1N1CCN(C(=O)c2ccc3[nH]c4c(c3c2)CCCC4)CC1	none (no result: FAK blocker, hDAT+cocaine, D1 allo mod, Pyk2 oligo antag)
c1csc(-c2nn3c(Cn4nnc5ccccc54)nnc3s2)c1	D1 allo mod 5.6 | D1 mod confirm 9180 | D1 no dopamine inactive | Isoprot counter inactive
COc1ccc(CN(C2CCCC2)S(=O)(=O)c2ccc(-n3cnnn3)cc2)cc1OC	D1 allo mod 5.47 (no result: CD11b adhes inh, Mac1 fbg enh) | D1 mod confirm 10040 | D1 no dopamine inactive | Isoprot counter inactive
COc1ccc(CCNS(=O)(=O)c2cccc(F)c2)cc1OC	D1 allo mod 8.13 | D1 mod confirm 11924 | Isoprot counter active
c1ccc2c(c1)ccc1nnc(SCc3ccc4c(c3)OCCO4)n12	none (no result: D1 allo mod, Pyk2 oligo antag)
COc1ccc(CN2CCN(S(=O)(=O)c3ccc(F)cc3)CC2)cc1OC	D1 allo mod 22 | D1 mod confirm 24864 | D1 no dopamine inactive | Isoprot counter active
FC(F)(F)c1cc(-c2ccco2)nc(NCc2cccs2)n1	none (no result: CD11b adhes inh, Mac1 fbg enh, D1 allo mod)
N#Cc1nc(N2CCCC2)nc(N2CCCC2)n1	D1 allo mod 5.65 (no result: CD11b adhes inh, Mac1 fbg enh) | D1 mod confirm 16648 | D1 no dopamine inactive | Isoprot counter active
CC1(C)C(c2ccccc2)=[N+]([O-])CN1O	none
COc1ccc(S(=O)(=O)Nc2ccc(F)c(Cl)c2)cc1OC	none (no result: FAK blocker)
O=C(Nc1ccccc1)C1=C[C@H](c2ccc(Br)cc2)C[C@H](OCc2ccc(CO)cc2)O1	none (no result: CD11b adhes inh, Mac1 fbg enh, FAK blocker, D1 allo mod, Pyk2 oligo antag)
CCOC(=O)c1cc2c(=O)n3ccccc3nc2n(CCCOC)c1=NC(=O)c1cccnc1	D1 allo mod 3.8 (no result: CD11b adhes inh, Mac1 fbg enh, hDAT+cocaine, Pyk2 oligo antag) | D1 mod confirm 9344 | D1 no dopamine inactive | Isoprot counter inactive
CC1Cc2ccccc2N1C(=O)CSc1nc2c(c(=O)n(C)c(=O)n2C)n1Cc1ccccc1 (configuration not stated)	none
COc1ccc(S(=O)(=O)NNC(=O)c2cc3ccccc3o2)cc1	none (no result: FAK blocker, hDAT+cocaine, D1 allo mod, Pyk2 oligo antag)
